Measurements published in PubChem BioAssay (NCI).
Compounds without any hit were thinned out: in the full panel of roughly 83,000, 20% have a hit.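 Interpretation: 100, growth as untreated; towards 0, rising growth inhibition; 0, no net growth; 0 to -100, cell death. Compounds scoring below 10 were considered active.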 Values without a mark were called inactive. The source made the active and inactive calls.

Columns and labels:
Assay in all cases: NCI-60 one-dose screen, 48 h (100 = growth as untreated, 0 = no growth, -100 = all killed)
Conditions in all cases: 10 µM unless noted
T-47D breast = tested on: T-47D breast
BT-549 breast = tested on: BT-549 breast
MDA-MB-435 melanoma = tested on: MDA-MB-435 melanoma
SW-620 colon = tested on: SW-620 colon
MCF7 breast = tested on: MCF7 breast
HCT-116 colon = tested on: HCT-116 colon
HCC-2998 colon = tested on: HCC-2998 colon
KM12 colon = tested on: KM12 colon

Compound	growth (T-47D breast)	growth (BT-549 breast)	growth (MDA-MB-435 melanoma)	growth (SW-620 colon)	growth (MCF7 breast)	growth (HCT-116 colon)	growth (HCC-2998 colon)	growth (KM12 colon)
O=C1Nc2ccccc2[C@]12CC(c1ccccc1)=NN2	66.6%	59.3%	-1.7% (active)	23.4%	29.5%	26.2%	65%	31.9%
Cc1nnc(-n2c(O)cc(=O)n(-c3ccccc3)c2=S)nc1/C=C/c1ccc(N(C)C)cc1	38%	63.1%	24.8%	67.2%	21.6%	56.1%	63.7%	47.9%
COc1cc(-c2nc3cc(Cl)c(Cl)cc3[nH]2)ccc1OCC(=O)N=Nc1c(O)[nH]c2ccc([N+](=O)[O-])cc12	66.6%	98.8%	81.9%	82.7%	74%	42.6%	71.8%	103%
COc1ccc(OC)c(-c2c(C#N)c(-c3cccs3)nc3c2c(-c2ccccc2)nn3-c2ccccc2)c1	94.3%	121%	104%	93.9%	98.6%	91.7%	110%	105%
Oc1ccc(CN2CCC(N3CCCCC3)CC2)c2cccnc12	15%	38.9%	18.7%	30.2%	11.8%	18.9%	32.2%	30.8%
c1ccc(C2=NN[C@H](c3cn(-c4ccccc4)nc3-c3ccccc3)C2)cc1	43.5%	48.7%	67%	55.7%	74.4%	22.8%	64.6%	62.8%
CCCC(=O)NC(c1ccc2c(c1)OCO2)c1ccc2cccnc2c1O (configuration not stated)	19.8%	34.6%	26.9%	25.7%	5.86% (active)	11.8%	38%	30.6%
N#Cc1c(-c2ccccc2)cc(-c2ccccc2)n(CCCCCC(=O)Nc2ccccc2N)c1=O	48.3%	49.5%	92.1%	86.2%	68.4%	58.1%	80.5%	55.3%
COc1ccc(C2=Nc3c/c(=C\c4c(O)[nH]c5ccc(Cl)cc45)ccc3=N2)cc1	53.7%	35.3%	-68.5% (active)	5.99% (active)	0.287% (active)	33.6%	35.5%	17.1%
C=C(C)[C@@H]1CC[C@]2(C(=O)O)CC[C@]3(C)[C@H](CC[C@@H]4[C@@]5(C)C[C@@H](Cc6cn(CCO[C@@H]7O[C@H](COC(C)=O)[C@H](OC(C)=O)[C@H](OC(C)=O)[C@H]7OC(C)=O)nn6)[C@H](O)C(C)(C)[C@@H]5CC[C@]43C)[C@@H]12	51.6%	42.7%	94.2%	77.1%	47.1%	44.7%	81.5%	55.9%
S=C1CCSC(=S)N1CCCN1C(=S)CCSC1=S	35%	89.4%	59.6%	53%	20.8%	43%	96.2%	82.7%
CCN1C(=O)N(CC)C2C1NN=c1s/c(=C\c3cccc([N+](=O)[O-])c3)c(=O)n12 (configuration not stated)	59.3%	12.5%	-30.4% (active)	21.1%	17.1%	11%	15.9%	12.1%
COc1cc(C(=O)n2nc(N3CCN(C)CC3)c3cc(N)ccc32)cc(OC)c1OC	57.7%	27.9%	-12% (active)	30%	11.6%	7.66% (active)	89.7%	57.9%
O=[N+]([O-])c1ccc(-c2nc(N3CCOCC3)c3c4c(sc3n2)CCCC4)cc1	83.5%	82.3%	99.1%	95.1%	73.1%	68.1%	102%	95.5%
O=S(=O)(NCCNc1cc(-c2c(-c3cccc(O)c3)nc3sccn23)ccn1)c1ccc(C(F)(F)F)cc1	-1.89% (active)	26.6%	10.7%	47.3%	16.2%	26.6%	70.6%	26.7%
C#Cc1cccc(Nc2ncnc3ccc(-c4cncc(NS(C)(=O)=O)c4)cc23)c1	-5.8% (active)	19.2%	44.8%	31.1%	10.9%	11%	45.5%	36.1%
CS(=O)(=O)Nc1cc(-c2ccc3ncnc(Nc4ccc5c(cnn5Cc5ccccn5)c4)c3c2)cnc1Cl	18.5%	56.7%	77.5%	84.3%	36%	92.9%	80.4%	95.4%
c1cnc2[nH]cc(-c3csc(-c4cn(CCCN5CCOCC5)c5ccccc45)n3)c2c1	27.1%	50.3%	6.18% (active)	39.5%	28.6%	29.8%	58.6%	28.1%
COC(=O)c1c2c(c(C)[n+]([O-])c1C)C(=O)C(NCc1ccc(Cl)cc1)=CC2=O	37.5%	77.9%	9.83% (active)	45.9%	35.9%	11.5%	59.6%	48.8%
COc1cc(/C=C\c2cc(/C=C\c3ccc(O)c(OC)c3)n(C(=O)COc3ccc(Cl)cc3Cl)n2)ccc1O	15%	1.41% (active)	-12.1% (active)	16.7%	4.21% (active)	3.48% (active)	38.5%	9.93% (active)
CC(C)=CCC[C@](C)(O)[C@H]1CC[C@]2(C)[C@@H]1CC[C@@H]1[C@@]3(C)Cc4nccnc4C(C)(C)[C@@H]3CC[C@]12C	51.5%	74.8%	64.6%	71.1%	-59.3% (active)	46.9%	79.4%	75%
CCOc1ccc(NC(=O)CSc2oc(-c3ccccc3)nc2S(=O)(=O)c2ccc(F)cc2)cc1	63.1%	96.5%	88.9%	89.6%	71.4%	21.9%	85.3%	84.9%
CC(C)c1ccc(COCc2cc(CN3CCCC3)c(O)c3ncccc23)cc1	-7.55% (active)	13.1%	20.2%	3.8% (active)	7.67% (active)	5.58% (active)	14.6%	14.1%
Cc1ccc(-c2nc3nc(-c4ccc(F)cc4)nc(N4CCNCC4)c3o2)cc1	-27.4% (active)	99.5%	66%	-79.3% (active)	-74.2% (active)	-92.1% (active)	19.4%	-83.7% (active)
Cn1cc(-c2csc(-c3ccc(Cl)cc3)n2)c2cccnc21	-23.5% [100 µM] (active)	-38.1% [100 µM] (active)	-6.61% [100 µM] (active)	-62% [100 µM] (active)	-35.2% [100 µM] (active)	-62% [100 µM] (active)	-91.9% [100 µM] (active)	-82.4% [100 µM] (active)
O=C(Cn1cc(CN2CCCCCC2)nn1)Nc1ccc2c(ccn2Cc2ccccc2)c1	69.8%	86.9%	96.6%	96.9%	90.2%	95%	97.6%	93.8%
CCCCOC(=O)OCc1cc(=O)c(O)co1	90.8%	110%	102%	103%	94.5%	106%	106%	104%
CCS/C(Nc1ccccc1)=C(\C#N)C(=O)N/N=C/c1ccc(Cl)cc1Cl	17.8%	45.4%	-34.5% (active)	18.6%	19.3%	17.5%	48.4%	28%
Nc1ncnc2c1N=C(c1ccc3c(c1)OCO3)CC(c1cccc(Nc3ccnc4cc(Cl)ccc34)c1)N2 (configuration not stated)	43.3%	74.5%	51.6%	25.4%	8.54% (active)	6.7% (active)	72%	30.5%
